Screening results from PubChem BioAssay.
A selection: hits, their analogues and other compounds. The true share with any hit is near 1.2%.
Luc counter: blocks Kinase-Glo luciferase, a counter-screen artifact; hit rate 0.28% among 200,000; Potency, µM (top dose mostly 38.3 µM), for inactives: top-dose activity change, negative = inhibition, hits mostly inhibitors; Kinase-Glo luciferase, ATP luminescence, 8 min; Q27757; AID 1379; active means well fitted inhibition curve with a large enough effect; inconclusive means small, poorly fitted or top-dose-only effect; further: potency means the concentration at half of the fitted maximal effect; nearly all actives have a fitted effect of over 60% in size
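Light output from Kinase-Glo luciferase with luciferin and 10 uM ATP in 50 mM imidazole pH 7.2, KCl, MgCl2, Tween 20, BSA; compound pin-delivered, 8-min ambient incubation, then luminescence read.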
hERG WT inh: KCNH2 (human, wildtype) channel inhibition; activity change, % at 1.84 µM; U2OS, BacMam KCNH2, thallium flux FluxOr; stronger effect = lower value; hit rate 0.37% among 340,000; Q12809;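 active means maximum activity change below -70%; inconclusive means maximum activity change between -70% and -50%; inactive means maximum activity change above -50%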
Target sequence (Q12809 whole entry, looked up): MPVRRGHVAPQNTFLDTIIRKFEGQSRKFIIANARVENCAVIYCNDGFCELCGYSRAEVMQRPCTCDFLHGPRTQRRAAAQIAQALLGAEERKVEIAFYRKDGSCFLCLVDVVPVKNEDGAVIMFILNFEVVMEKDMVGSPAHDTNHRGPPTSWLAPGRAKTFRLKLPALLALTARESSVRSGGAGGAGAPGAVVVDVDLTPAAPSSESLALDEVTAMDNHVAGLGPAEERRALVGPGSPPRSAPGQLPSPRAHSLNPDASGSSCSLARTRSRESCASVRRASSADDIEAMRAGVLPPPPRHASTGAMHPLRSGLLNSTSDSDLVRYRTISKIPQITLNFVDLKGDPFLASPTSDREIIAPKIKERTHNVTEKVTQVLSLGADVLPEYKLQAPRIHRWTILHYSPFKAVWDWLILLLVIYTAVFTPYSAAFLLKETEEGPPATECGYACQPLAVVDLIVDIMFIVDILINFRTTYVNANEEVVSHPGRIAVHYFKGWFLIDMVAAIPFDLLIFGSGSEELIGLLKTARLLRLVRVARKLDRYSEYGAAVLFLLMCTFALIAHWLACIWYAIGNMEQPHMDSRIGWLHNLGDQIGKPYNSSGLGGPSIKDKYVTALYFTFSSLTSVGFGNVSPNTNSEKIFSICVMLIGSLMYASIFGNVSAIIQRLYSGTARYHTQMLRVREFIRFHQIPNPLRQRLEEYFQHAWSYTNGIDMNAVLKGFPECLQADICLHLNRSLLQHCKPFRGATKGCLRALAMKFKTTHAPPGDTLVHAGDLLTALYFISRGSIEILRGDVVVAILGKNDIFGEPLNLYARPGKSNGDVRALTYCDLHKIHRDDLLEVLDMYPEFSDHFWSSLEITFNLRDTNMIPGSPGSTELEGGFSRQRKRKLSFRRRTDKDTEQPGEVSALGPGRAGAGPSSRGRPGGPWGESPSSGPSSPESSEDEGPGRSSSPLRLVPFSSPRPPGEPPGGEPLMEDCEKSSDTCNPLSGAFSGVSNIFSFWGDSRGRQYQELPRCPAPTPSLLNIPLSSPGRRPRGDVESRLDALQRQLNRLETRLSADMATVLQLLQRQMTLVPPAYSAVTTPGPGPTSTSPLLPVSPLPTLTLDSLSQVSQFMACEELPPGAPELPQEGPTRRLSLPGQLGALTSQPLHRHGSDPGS
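U2OS cells transduced with wild-type KCNH2 virus are loaded with FluxOr dye for 45 min, and thallium flux is measured in kinetic reads before and after stimulation buffer. Rate constants are normalized to DMSO controls.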
KCNH2 3.1 inh: inhibitors of human KCNH2 3.1 potassium channel isoform. U2OS KCNH2 3.1, thallium flux FluxOr; stronger effect = lower value. activity change, % (tested at about 1.8 µM). hit rate 0.95% among 340,000. AID 720553;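 active means maximum activity change below -70%; inconclusive means maximum activity change from -70% to -50%; inactive means maximum activity change above -50%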;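 further: thallium influx rate constant from kinetic fluorescence after stimulation buffer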
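We transduce U2OS cells with the mutant 3.1 virus, culture them overnight, load FluxOr with Red40 quencher for 45 min, then add stimulation buffer and read kinetically for 2 min to derive a normalized rate constant.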
Active calls of the source: *; [ ] = dose if it differs, or a comment. On the % scale 0 is the no-effect control and ±100 the full control effect.

Results for O=C(NCC1CCN(C(=O)c2ccc([N+](=O)[O-])cc2)CC1)c1ccc([N+](=O)[O-])cc1 ?
hERG WT inh: 26; KCNH2 3.1 inh: 3

How did Nc1nonc1NN=C1CCCCC1 do in these assays?
hERG WT inh: -11; KCNH2 3.1 inh: -80*

How did COc1ccc(S(=O)(=O)N(C)C[C@@H]2OCc3cnnn3CCCC(=O)N([C@@H](C)CO)C[C@H]2C)cc1 do in these assays?
hERG WT inh: -6; KCNH2 3.1 inh: 3

Results for O=C(c1cc(-c2cccc(Cl)c2)on1)N1CCN(c2ccccc2)CC1 ?
hERG WT inh: 2; KCNH2 3.1 inh: 4

What do the screens show for `CNCC[C@@H](Oc1ccc(C(F)(F)F)cc1)c1ccccc1`?
Luc counter: -1%; KCNH2 3.1 inh: -92*

How did Cc1ccccc1NC(=S)N(Cc1ccccc1)Cc1cccnc1 do in these assays?
Luc counter: 0%; hERG WT inh: 6; KCNH2 3.1 inh: -14

Results for C=C(C)c1cccc(C(C)(C)NC(=O)N2CCN(C(=O)OCC)CC2)c1 ?
hERG WT inh: -1; KCNH2 3.1 inh: -71*

How did CCOC(=O)C1(CCCc2ccccc2)CCN(Cc2nccn2CC)CC1 do in these assays?
hERG WT inh: -13; KCNH2 3.1 inh: -93*

How did Cc1nc2nc(-c3ccc(Cl)cc3)cn2nc1C do in these assays?
Luc counter: inconclusive; hERG WT inh: 2

What do the screens show for `COc1cccc(/C=C2/CCC(CN(C)C)C2=O)c1` (configuration not stated)?
hERG WT inh: -47

What do the screens show for `NC(=O)CC(NC(=O)c1ccc(Br)cc1)c1ccc(NC2CCCCCC2)c([N+](=O)[O-])c1` (configuration not stated)?
hERG WT inh: -21; KCNH2 3.1 inh: 19

Results for CCN(CC)S(=O)(=O)c1ccc(N2CC(C(=O)N3Cc4ccccc4CC3C(N)=O)CC2=O)cc1 (configuration not stated) ?
hERG WT inh: -6; KCNH2 3.1 inh: 10

Results for O=C1COc2ccc(S(=O)(=O)Nc3ccc(F)cc3)cc2N1 ?
hERG WT inh: -10; KCNH2 3.1 inh: -3

Results for O=C(c1ccc(Cl)cc1)N1CCN(C(=O)C2CCCCC2)CC1 ?
hERG WT inh: -8; KCNH2 3.1 inh: -1

How did OB(O)c1cc2ccccc2o1 do in these assays?
Luc counter: -5%

How did CCn1ncc(CN2CCC(n3nccc3NC(=O)c3ccccc3Cl)CC2)c1C do in these assays?
hERG WT inh: 63; KCNH2 3.1 inh: -17

How did Cc1ccc(-c2ccc(=O)n(CC(=O)NCc3ccc(F)cc3)n2)cc1 do in these assays?
Luc counter: -4%; hERG WT inh: 0; KCNH2 3.1 inh: 19

Results for COc1ccc(CNC(N)=O)cc1 ?
hERG WT inh: 3; KCNH2 3.1 inh: 8

Results for COC(=O)C1C(=O)CC(C)(O)C(C(=O)OC)C1/C=C/c1ccccc1 (configuration not stated) ?
Luc counter: -5%; hERG WT inh: 4; KCNH2 3.1 inh: -13

How did O=C(NC1CCCc2ccccc21)C1CCN(c2nnc(-n3cccc3)s2)CC1 (configuration not stated) do in these assays?
Luc counter: 3%; hERG WT inh: -4; KCNH2 3.1 inh: -79*

Results for CC(NCc1ccc(OCc2ccc(Cl)cc2)cc1)C(O)c1ccccc1 (configuration not stated) ?
Luc counter: -1%; hERG WT inh: 27; KCNH2 3.1 inh: -34

What do the screens show for `O=C(NCCCn1ccnc1)/C(=C\c1cccnc1)NC(=O)c1ccccc1F`?
Luc counter: -2%; hERG WT inh: -3; KCNH2 3.1 inh: -6

How did Cc1nonc1C(=O)N/N=C/c1cccc(O)c1 do in these assays?
Luc counter: 8.9µM*; hERG WT inh: -7; KCNH2 3.1 inh: -4

Results for COc1cc(OC)cc(C(=O)NNC(=O)CN2C(=O)NC3(CCCC3)C2=O)c1 ?
hERG WT inh: -5; KCNH2 3.1 inh: 6

How did CCOC(=O)C1(Cc2cccc(OC)c2)CCN(Cc2cccc(OC)c2OC)CC1 do in these assays?
hERG WT inh: 9; KCNH2 3.1 inh: 11

Results for CCOC(=O)c1c(C)[nH]c(C)c1C(=O)COC(=O)c1cccnc1SC ?
hERG WT inh: -5; KCNH2 3.1 inh: 14

What do the screens show for `Cc1ccc(C(=O)NC(C(=O)OCc2cn3cc(Cl)ccc3n2)C(C)C)cc1` (configuration not stated)?
hERG WT inh: -5; KCNH2 3.1 inh: 4

How did Cc1oc(-c2cccc(Cl)c2)nc1CN1CCC(C(=O)N2CCN(c3ccccc3F)CC2)CC1 do in these assays?
hERG WT inh: -3; KCNH2 3.1 inh: -91*

How did Cc1ccccc1C(=O)c1cccn1CC(=O)N1CCCCCC1 do in these assays?
hERG WT inh: 5; KCNH2 3.1 inh: -100*

Results for CC1CCN(CCCCOc2ccc(C(=O)c3ccccc3)cc2)CC1 ?
Luc counter: -3%; hERG WT inh: 57; KCNH2 3.1 inh: -41

What do the screens show for `Cc1noc(/C=C/N(C)C)c1S(=O)(=O)N(C)Cc1ccc(F)cc1`?
hERG WT inh: -134*; KCNH2 3.1 inh: -199*

How did O=[N+]([O-])c1ccc(N2CCN(c3ccc([N+](=O)[O-])cc3CO)CC2)c(CO)c1 do in these assays?
hERG WT inh: inconclusive; KCNH2 3.1 inh: -89*

How did CSc1ccc(N2CCN(CCCNC(=O)Nc3ccccc3F)CC2)cc1 do in these assays?
Luc counter: 2%; hERG WT inh: 38; KCNH2 3.1 inh: -78*

Results for Cc1ccccc1CN(C)C[C@@H]1OCc2cnnn2CCCC(=O)N([C@H](C)CO)C[C@H]1C ?
hERG WT inh: 7; KCNH2 3.1 inh: 18

What do the screens show for `CC(=O)Nc1ccc(S(=O)(=O)NC(C(=O)O)C(C)C)cc1` (configuration not stated)?
hERG WT inh: -5; KCNH2 3.1 inh: -72*

How did C[C@@H]1COC(=O)[C@@H](CC(=O)OC(C)(C)C)C/C=C\C[C@@H](CC(=O)N[C@H](CO)Cc2ccccc2)C(=O)N1 do in these assays?
hERG WT inh: 2; KCNH2 3.1 inh: 1

Results for COc1cnn(-c2cccc(Cl)c2)c(=O)c1Cl ?
hERG WT inh: 0; KCNH2 3.1 inh: -100*

How did O=C(O)/C(=C\c1ccncc1)c1cccc2ccccc12 do in these assays?
Luc counter: -5%[7.66 µM]

Results for OCCC1CN(Cc2ccc(F)cc2Cl)CCN1CCc1ccccc1 (configuration not stated) ?
hERG WT inh: 15; KCNH2 3.1 inh: -72*

How did CN1C[C@@H]2C(c3ccccc3)C3(c4ccc(C#N)cc4)CC2(C3)[C@H]1c1ccccc1 (some centres not stated) do in these assays?
Luc counter: -1%; hERG WT inh: -45; KCNH2 3.1 inh: -112*

What do the screens show for `Cc1ccc2cc(CCNC(=O)c3cc4ccccc4o3)c(=O)[nH]c2c1C`?
Luc counter: 1%; hERG WT inh: 2; KCNH2 3.1 inh: -2
